Most compounds without a hit are left out; they make up all but 10% or so of the library.
NIH3T3 tox = NIH 3T3 cell cytotoxicity. 94,000 compounds, 4.3% hits. NIH 3T3 viability, CellTiter-Glo ATP luminescence, 48-72 h. Potency, µM (highest dose often 96.7 µM), inactives show at the highest dose activity change, negative = cytotoxicity, actives largely listed as inhibitors; also: nearly all actives have a fitted effect of over 55% in size
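NIH 3T3 cells at 400 cells/well received 23 nL of compound by pintool and were incubated 48 or 72 h at 37 °C. Viability was read as ATP-coupled CellTiter-Glo luminescence.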
hNpr1 antagonist = blocks ANP-stimulated signaling of human Npr1 receptor | 76,000 compounds, 1.6% hits | Potency, µM (top dose mostly 46.3 µM), without a hit: at the highest dose activity change, negative = inhibition, most hits filed as inhibitors | P16066 | HEK293 hNpr1 GloSensor cGMP, ANP-stimulated luminescence | AID 1347048; calls by dose curve; also: nearly all actives have a fitted effect of over 60% in size
Target sequence (P16066 whole entry, looked up): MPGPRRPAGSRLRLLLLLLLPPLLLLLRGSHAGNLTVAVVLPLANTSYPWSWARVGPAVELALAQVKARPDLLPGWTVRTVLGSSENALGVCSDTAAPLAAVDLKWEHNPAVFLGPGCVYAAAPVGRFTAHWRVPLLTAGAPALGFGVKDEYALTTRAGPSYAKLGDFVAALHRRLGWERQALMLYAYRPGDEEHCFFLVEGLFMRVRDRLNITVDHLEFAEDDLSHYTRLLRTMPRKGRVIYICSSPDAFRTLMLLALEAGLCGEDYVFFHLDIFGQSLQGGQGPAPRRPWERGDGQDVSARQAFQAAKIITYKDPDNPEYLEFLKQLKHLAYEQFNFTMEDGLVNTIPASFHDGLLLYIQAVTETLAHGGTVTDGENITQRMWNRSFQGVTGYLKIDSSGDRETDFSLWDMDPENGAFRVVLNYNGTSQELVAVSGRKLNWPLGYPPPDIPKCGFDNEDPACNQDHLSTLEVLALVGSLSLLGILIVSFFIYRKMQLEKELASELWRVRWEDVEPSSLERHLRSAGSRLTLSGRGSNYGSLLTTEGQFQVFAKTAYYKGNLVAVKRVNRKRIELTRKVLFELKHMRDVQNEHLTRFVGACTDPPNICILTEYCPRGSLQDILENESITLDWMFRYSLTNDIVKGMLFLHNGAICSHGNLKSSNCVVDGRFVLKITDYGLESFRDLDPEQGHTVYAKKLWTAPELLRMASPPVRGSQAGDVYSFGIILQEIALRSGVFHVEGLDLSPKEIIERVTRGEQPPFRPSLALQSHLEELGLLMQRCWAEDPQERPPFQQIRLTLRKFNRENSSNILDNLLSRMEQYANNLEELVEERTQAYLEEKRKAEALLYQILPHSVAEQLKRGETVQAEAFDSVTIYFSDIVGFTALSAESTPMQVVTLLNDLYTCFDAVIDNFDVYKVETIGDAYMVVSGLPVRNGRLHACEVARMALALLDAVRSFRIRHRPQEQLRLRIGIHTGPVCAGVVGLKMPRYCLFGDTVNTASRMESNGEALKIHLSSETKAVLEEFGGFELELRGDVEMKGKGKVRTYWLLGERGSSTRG
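Compound pre-incubated 30 min at room temperature on GloSensor-loaded HEK293 cells stably carrying hNpr1 and the pGS-40F cGMP biosensor. Stimulation uses hNppA at 0.1 nM final; luminescence is taken at baseline and 20 min post-agonist.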
FLuc inh = Photinus pyralis luciferase inhibition; P08659; purified P. pyralis luciferase, luminescence, biochemical; Potency, µM (top dose mostly 115 µM), usual class: inhibitors; 76,000 compounds, 2.5% hits; AID 1347043; also: nearly all actives have a fitted effect of over 65% in size
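Cell-free enzyme assay, 10nM P. pyralis luciferase, luciferin and ATP each at 10uM. Inhibition profiled over a 6-point titration, read as luminescence.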
HEK cytotox = cytotoxic compounds in HEK 293 cells | HEK 293 viability, ATP luminescence (CellTiter-Glo), 48-72 h | Potency, µM (doses to about 115 µM), for the others: at the top dose activity change, negative = cytotoxicity, hits mostly inhibitors | 94,000 compounds, 6.6% hits | AID 1345083; also: nearly all actives have a fitted effect of over 60% in size
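HEK 293 cells seeded at 250 cells/well were exposed to compound for 48 or 72 hr at 37 degree Celsius. Viability taken as ATP content by CellTiter-Glo luminescence.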
GPT2 inh = GPT2 alanine aminotransferase inhibition. Recombinant GPT2, coupled pyruvate oxidase/HRP Amplex Red fluorescence. Q8TD30. 100,000 compounds, 0.25% hits. Potency, µM (highest dose often 57.7 µM), for the others: top-dose activity change, negative = inhibition, hits mostly inhibitors; also: nearly all actives have a fitted effect of over 60% in size
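Recombinant GPT2 (10ng/uL) with 250uM a-KG and 2mM L-alanine, 30 min at room temperature, in HEPES pH 7.5 buffer. Pyruvate detected by pyruvate oxidase/HRP/Amplex Red fluorescence after 30 min in the dark; AOA (50uM) as positive control.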
An asterisk follows results filed as active; i = inactive; ? = inconclusive; . = no result given; ! = a repeat was not active; [ ] = remark or other dose. Unless noted, calls follow the shape of the dose curve; as a rule, active = well fitted curve in the direction sought with a large enough effect; inconclusive = small, poorly fitted or top-dose-only effect, or another doubt; inactive = no such curve, though single readings can be large; an effect the other way counts as inactive or inconclusive. % is scaled to controls: 0 for no effect and ±100 for the full control effect; potency is read from the fitted curve at half-maximal effect.

SMILES | NIH3T3 tox | hNpr1 antagonist | FLuc inh | HEK cytotox | GPT2 inh
O=C(Cc1cccc(Cl)c1)NC1CCCN(c2ccc3nnc(-c4ccccc4)n3n2)C1 (centres undefined) | 35µM* | . | . | 35µM* | .
O=C(NCCN[S+](=O)([O-])c1ccccc1)c1cccc(-c2ccsc2)c1 | ? | . | . | 50µM* | i
N#Cc1cccc(CN2CCCC23Cc2ccccc2CNC3=O)c1 (centres undefined) | -16% | . | . | -7% | 1%
Cc1nc2scc(CC(=O)NCCC(C)C)n2c(=O)c1-c1cc(C)n(-c2cc(F)ccc2F)n1 | ? | 0% | i | ? | i
Cc1ccccc1C(=O)N1CCCN(c2cc(-c3ccccc3)[nH]n2)CC1 | -14% | 0% | i | ? | ?
Cc1ccc(Nc2cc(-c3cccc(N4C(=O)c5ccccc5C4=O)c3)ncn2)cc1NS(C)(=O)=O | . | . | . | . | -29%
CN(C)C(=O)c1cc(-c2ccc(Cl)cc2Cl)c2cnn(C)c2n1 | -8% | . | . | -8% | 2%
CCN1c2cc(C(=O)Nc3cccc(C(F)(F)F)c3)ccc2C(=O)N2CCCC21 (centres undefined) | 35µM* | -5% | i | ? | i
CCOC(=O)C1(Cc2ccccc2)CCCN(C(=O)c2ccccc2SC)C1 (centres undefined) | ? | -9% | ? | 45µM* | i
COc1ccccc1Nc1ccnc(N2CCCC(C(=O)N3CCOCC3)C2)n1 (centres undefined) | -42% | . | . | ? | i
O=C(Nc1cccc(F)c1)N1CCCCCC1c1nc(-c2ccncc2)no1 (centres undefined) | -25% | 0% | i | -13% | i
COC(=O)[C@@H]1Cc2ncn(Cc3ccc(OC)cc3)c2CN1S(=O)(=O)c1cccc(C(F)(F)F)c1 | ? | -8% | i | ? | -7%
CCCN1CCC2(CCN(C(=O)OC)CC2)Oc2ccccc21 | ? | 0%[70.6 µM] | i | 100µM* | i
O=C(NCCc1ccncc1)C1c2ccccc2C(=O)N(C2CCCCC2)C12CCCCC2 (centres undefined) | ? | -30% | i | 40µM* | -9%
COc1ccc(CC(=O)N2CCC3(C2)C(=O)N(CCc2ccccc2)c2ccccc23)cc1 (centres undefined) | ? | 0% | i | 40µM*! | 1%
C=CCNC(=O)[C@@H]1Cc2c[nH]c3cccc(c23)[C@H](CC(C)C)N1 | ? | 4%[70.6 µM] | i | ? | ?
O=C(Nc1ccc(Oc2ccccc2)cc1)O[C@@H]1CO[C@H]2[C@@H]1OC[C@@H]2Nc1nccc(-c2cccs2)n1 | -22% | -6% | i | -11% | i
CN1[C@@H](CCC(=O)N2CCCC2)CNC(=O)[C@@H]2[C@H]1CCN2C1CCCCC1 | i | 1%[70.6 µM] | i | i | -34%[88.5 µM]
CCOc1ccccc1C(=O)N1CCCC2(C1)NC(=O)N(Cc1ccc(Cl)cc1)C2=O (centres undefined) | ? | -23% | i | 79µM* | 4%
O=C(NC1CCC(O)CC1)c1ccc(-c2ncc3cnc(-c4cccc(F)c4)cn23)cc1 (centres undefined) | -26%[138 µM] | -3%[70.6 µM] | i | 71µM* | i
Cc1ccc(NC(=O)N[C@H]2C[C@@H](c3nc(-c4ccc(F)cc4)no3)N(C)C2)cc1 | ? | -17%[70.6 µM] | ? | -26%[172 µM] | 1%[88.5 µM]
CCc1cccc(-n2nnnc2N2CCN(C(=O)Nc3ccc(C)c(F)c3)C(C)C2)c1 (centres undefined) | ? | . | . | ? | -9%
O=C(NCCC1=CCCCC1)c1cc2n(n1)CC(c1ccc(Cl)cc1)OC2 (centres undefined) | ? | ? | i | 45µM* | ?
COc1ccc(OC)c(NC(=O)c2ccc3c(c2)C(O)CCCCCN3C)c1 (centres undefined) | ? | ? | i | ? | i
O=C(N[C@H]1C[C@H]2C(=O)Nc3ccc(-c4cccs4)cc3C(=O)N2C1)c1ccccc1 | ? | ? | i | 32µM* | i
SMILES | NIH3T3 tox | hNpr1 antagonist | FLuc inh | HEK cytotox | GPT2 inh
CC1CCC2C(C(=O)O)=CC3(O)CC(C)(C)CC123 (centres undefined) | . | . | . | . | 4%
O=C(C1CCOCC1)N1CCC(Oc2ccccc2-c2nc(-c3ccccc3)no2)C1 (centres undefined) | ? | 2% | i | 32µM* | i
CCn1c2c(c(=O)n1Cc1ccccc1)CCN(C(=O)COc1ccccc1)C2 | 50µM* | 2%[70.6 µM] | i | 5%[172 µM] | -1%[88.5 µM]
CCc1ccc(NC(=O)Cn2c(N3CCC(C)CC3)nc(C)cc2=O)cc1 | ? | ? | i | 45µM* | 4%
c1coc(-c2nc3nccc(-c4cc5ccccc5o4)n3n2)c1 | ? | -9% | i | ? | -8%
Cc1ccc(NC(=O)N2CCC(CCNC(=O)c3ccccn3)CC2)cc1F | ? | . | . | ? | i
Cc1noc(C)c1[S+](=O)([O-])N1CCC2(CC(c3cccc(C(F)(F)F)c3)=NO2)C1 (centres undefined) | 3% | . | . | 1% | -1%
COCCN1C(=O)[C@@H]2C[C@@H](CN2Cc2ccccc2)Oc2ccccc21 | -23%[138 µM] | -1%[70.6 µM] | i | ? | -14%[88.5 µM]
COc1ncccc1-c1nc2cc(C(=O)Nc3cccc(Cl)c3)ccc2o1 | -32% | . | . | 13µM* | 4%
O=C(c1cnc2n1CCN(CCc1ccccc1)CC2)N1CCC(c2ccccc2)CC1 | ? | ? | i | 79µM* | -6%[88.5 µM]
c1cc2c(cc1-c1cn3c(n1)CO[C@@H](CNC1CCOCC1)C3)OCCCO2 | -13%[138 µM] | -9%[70.6 µM] | ? | -7%[172 µM] | i
COC(=O)c1cccc(NC(=O)C2CCc3sc(C(=O)N4CCOCC4)cc3C2)c1 (centres undefined) | ? | -21% | i | ? | i
CCOC(=O)C1=C(N)Oc2ccc(Cl)cc2C1C(C#N)C(=O)OCC (centres undefined) | . | . | . | . | 4%
Cc1ccc(NC(=O)c2ccc3c(c2)N(C)C2CCCCN2C3=O)cc1C (centres undefined) | ? | -3% | 40µM* | ? | -10%
Cc1nn2c(c1-c1ccccc1C(N)=O)N(C(=O)Cc1cccc(F)c1)CCC2 | ? | -1%[70.6 µM] | i | -16%[172 µM] | 3%[88.5 µM]
Cc1cc(CN2CC[C@@H]3CN(S(C)(=O)=O)[C@@H]3C2)n(C)n1 | -7% | -2% | i | i | 0%
COc1ccc(CNC(=O)[C@@]23CCCC[C@H]2N(C)C(=O)CC3)c(OC)c1 | -26% | -8% | i | 0% | -27%
COCCN1CCCCCC(O)c2cc(C(=O)NCCCN3CCCc4ccccc43)ccc21 (centres undefined) | ? | -8% | i | 40µM* | ?
